# From the supplement of paper PMC8728848
# The full list was thinned out, with the strongest signals kept by preference.
# How the values were obtained:
# Assay in all cases: glycan array binding signal (z-score within array); higher = stronger binding
# Conditions in all cases: glycan notation: IUPAC condensed, linker removed
# [1] = target: Fuc(a1-2)Gal(b1-3)GlcNAc6S
# In short: (§1)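 Arrays were curated from the Consortium for Functional Glycomics database, 3228 in total, and kept only where the protein sequence was available. Binding is expressed as a within-array Z-score. This score was averaged across arrays of the same protein sequence at different concentrations or buffers and across linkers, and negative values can be read as non-binding.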
# [2] = target: Fuc(a1-2)Gal(b1-3)[Fuc(a1-4)]GlcNAc(b1-2)Man(a1-3)[Fuc(a1-2)Gal(b1-3)[Fuc(a1-4)]GlcNAc(b1-2)Man(a1-3)]Man(b1-4)GlcNAc(b1-4)GlcNAc
# In short: as §1
# [3] = target: Fuc(a1-2)Gal(b1-4)[Fuc(a1-3)]GlcNAc(b1-3)GalNAc
# In short: as §1
# [4] = target: Fuc(a1-2)[Gal(a1-3)]Gal(b1-3)GlcNAc(b1-2)Man(a1-3)[Fuc(a1-2)[Gal(a1-3)]Gal(b1-3)GlcNAc(b1-2)Man(a1-6)]Man(b1-4)GlcNAc(b1-4)[Fuc(a1-6)]GlcNAc
# In short: as §1
# [5] = target: Fuc(a1-2)[Gal(a1-3)]Gal(b1-4)GlcNAc
# In short: as §1
# [6] = target: Fuc(a1-2)[GalNAc(a1-3)]Gal(b1-3)GlcNAc(b1-2)Man(a1-3)[Fuc(a1-2)[GalNAc(a1-3)]Gal(b1-3)GlcNAc(b1-2)Man(a1-6)]Man(b1-4)GlcNAc(b1-4)[Fuc(a1-6)]GlcNAc
# In short: as §1
# [7] = target: Fuc(a1-2)[GalNAc(a1-3)]Gal(b1-4)GlcNAc(b1-2)Man(a1-3)[Fuc(a1-2)[GalNAc(a1-3)]Gal(b1-4)GlcNAc(b1-2)Man(a1-6)]Man(b1-4)GlcNAc(b1-4)GlcNAc
# In short: as §1
# [8] = target: Fuc(a1-2)[GalNAc(a1-3)]Gal(b1-4)[Fuc(a1-3)]GlcNAc
# In short: as §1
# [9] = target: Fuc(a1-3)[Gal(b1-4)]GlcNAc(b1-2)Man
# In short: as §1
# [10] = target: Fuc(a1-3)[Gal(b1-4)]GlcNAc(b1-6)[Gal(b1-3)GlcNAc(b1-3)]Gal(b1-4)Glc
# In short: as §1
# [11] = target: Gal(a1-3)Gal(b1-3)GlcNAc(b1-2)Man(a1-3)[Gal(a1-3)Gal(b1-3)GlcNAc(b1-2)Man(a1-6)]Man(b1-4)GlcNAc(b1-4)GlcNAc
# In short: as §1
# [12] = target: Gal(b1-3)GlcNAc(b1-2)Man(a1-3)[Gal(b1-3)GlcNAc(b1-2)Man(a1-6)]Man(b1-4)GlcNAc(b1-4)[Fuc(a1-6)]GlcNAc
# In short: as §1
# [13] = target: Gal(b1-3)GlcNAc(b1-3)Gal(b1-4)GlcNAc(b1-2)Man(a1-3)[Gal(b1-3)GlcNAc(b1-3)Gal(b1-4)GlcNAc(b1-2)Man(a1-6)]Man(b1-4)GlcNAc(b1-4)GlcNAc
# In short: as §1
# [14] = target: Gal(b1-3)GlcNAc(b1-6)[Gal(b1-3)]GalNAc
# In short: as §1
# [15] = target: Gal(b1-3)[Neu5Ac(a2-6)]GalNAc
# In short: as §1
# Gal(b1-4)Glc6S = target: Gal(b1-4)Glc6S
# In short: as §1
# [16] = target: Gal(b1-4)GlcNAc(b1-2)[Gal(b1-4)GlcNAc(b1-4)]Man(a1-3)[Gal(b1-4)GlcNAc(b1-2)[Gal(b1-4)GlcNAc(b1-6)]Man(a1-6)]Man(b1-4)GlcNAc(b1-4)GlcNAc
# In short: as §1
# [17] = target: Gal(b1-4)GlcNAc(b1-2)[Gal(b1-4)GlcNAc(b1-6)]Man(a1-6)[Gal(b1-4)GlcNAc(b1-2)Man(a1-3)]Man(b1-4)GlcNAc(b1-4)[Fuc(a1-6)]GlcNAc
# In short: as §1
# [18] = target: Gal(b1-4)GlcNAc(b1-3)Gal(b1-4)GlcNAc(b1-2)Man(a1-3)[Gal(b1-4)GlcNAc(b1-3)Gal(b1-4)GlcNAc(b1-2)Man(a1-6)]Man(b1-4)GlcNAc(b1-4)GlcNAc
# In short: as §1
# [19] = target: Gal(b1-4)GlcNAc(b1-3)Gal(b1-4)GlcNAc(b1-3)Gal(b1-4)GlcNAc(b1-2)Man(a1-3)[Gal(b1-4)GlcNAc(b1-3)Gal(b1-4)GlcNAc(b1-3)Gal(b1-4)GlcNAc(b1-2)Man(a1-6)]Man(b1-4)GlcNAc(b1-4)GlcNAc
# In short: as §1
# [20] = target: Gal(b1-4)GlcNAc(b1-3)Gal(b1-4)GlcNAc(b1-3)Gal(b1-4)GlcNAc(b1-2)Man(a1-3)[Gal(b1-4)GlcNAc(b1-3)Gal(b1-4)GlcNAc(b1-3)Gal(b1-4)GlcNAc(b1-2)Man(a1-6)]Man(b1-4)GlcNAc(b1-4)[Fuc(a1-6)]GlcNAc
# In short: as §1
# [21] = target: Gal(b1-4)GlcNAc(b1-3)Gal(b1-4)GlcNAc(b1-3)Gal(b1-4)GlcNAc(b1-3)Gal(b1-4)GlcNAc(b1-2)Man(a1-3)[Gal(b1-4)GlcNAc(b1-3)Gal(b1-4)GlcNAc(b1-3)Gal(b1-4)GlcNAc(b1-3)Gal(b1-4)GlcNAc(b1-2)Man(a1-6)]Man(b1-4)GlcNAc(b1-4)[Fuc(a1-6)]GlcNAc
# In short: as §1
# [22] = target: Gal(b1-4)GlcNAc(b1-3)Gal(b1-4)GlcNAc(b1-3)Gal(b1-4)GlcNAc(b1-3)Gal(b1-4)GlcNAc(b1-3)Gal(b1-4)GlcNAc(b1-2)Man(a1-3)[Gal(b1-4)GlcNAc(b1-3)Gal(b1-4)GlcNAc(b1-3)Gal(b1-4)GlcNAc(b1-3)Gal(b1-4)GlcNAc(b1-3)Gal(b1-4)GlcNAc(b1-2)Man(a1-6)]Man(b1-4)GlcNAc(b1-4)[Fuc(a1-6)]GlcNAc
# In short: as §1
# [23] = target: Gal(b1-4)GlcNAc(b1-3)Gal(b1-4)GlcNAc(b1-3)[Gal(b1-4)GlcNAc(b1-3)Gal(b1-4)GlcNAc(b1-6)]GalNAc
# In short: as §1
# [24] = target: Gal(b1-4)GlcNAc(b1-3)[Gal(b1-4)GlcNAc(b1-6)]Gal(b1-4)GlcNAc
# In short: as §1
# [25] = target: Gal3S(b1-4)[Fuc(a1-3)]Glc6S
# In short: as §1
# [26] = target: GalNAc(b1-4)GlcNAc(b1-2)Man(a1-3)[GalNAc(b1-4)GlcNAc(b1-2)Man(a1-6)]Man(b1-4)GlcNAc(b1-4)GlcNAc
# In short: as §1
# [27] = target: GlcNAc(a1-4)Gal(b1-4)GlcNAc
# In short: as §1
# [28] = target: GlcNAc(b1-2)[GlcNAc(b1-4)]Man(a1-3)[GlcNAc(b1-2)Man(a1-6)]Man(b1-4)GlcNAc(b1-4)GlcNAc
# In short: as §1
# [29] = target: GlcNAc(b1-3)Gal(b1-4)GlcNAc(b1-3)Gal(b1-4)GlcNAc(b1-3)Gal(b1-4)GlcNAc(b1-3)Gal(b1-4)GlcNAc(b1-2)[GlcNAc(b1-3)Gal(b1-4)GlcNAc(b1-3)Gal(b1-4)GlcNAc(b1-3)Gal(b1-4)GlcNAc(b1-3)Gal(b1-4)GlcNAc(b1-6)]Man(a1-6)[GlcNAc(b1-3)Gal(b1-4)GlcNAc(b1-3)Gal(b1-4)GlcNAc(b1-3)Gal(b1-4)GlcNAc(b1-3)Gal(b1-4)GlcNAc(b1-2)Man(a1-3)]Man(b1-4)GlcNAc(b1-4)[Fuc(a1-6)]GlcNAc
# In short: as §1
# GlcNAc(b1-3)GalNAc = target: GlcNAc(b1-3)GalNAc
# In short: as §1
# [30] = target: GlcNAc(b1-3)[GlcNAc(b1-4)][GlcNAc(b1-6)]GlcNAc
# In short: as §1
# [31] = target: GlcNAc(b1-3)[GlcNAc(b1-6)]GalNAc
# In short: as §1
# Kdn(a2-3)Gal(b1-4)Glc = target: Kdn(a2-3)Gal(b1-4)Glc
# In short: as §1
# MurNAc(b1-4)GlcNAc = target: MurNAc(b1-4)GlcNAc
# In short: as §1
# [32] = target: Neu5Ac(a2-3)Gal(b1-3)GalNAc
# In short: as §1
# [33] = target: Neu5Ac(a2-3)Gal(b1-3)GalNAc(b1-4)[Neu5Ac(a2-3)]Gal(b1-4)Glc
# In short: as §1
# [34] = target: Neu5Ac(a2-3)Gal(b1-3)GlcNAc(b1-2)Man(a1-3)[Neu5Ac(a2-3)Gal(b1-3)GlcNAc(b1-2)Man(a1-6)]Man(b1-4)GlcNAc(b1-4)GlcNAc
# In short: as §1
# [35] = target: Neu5Ac(a2-3)Gal(b1-3)GlcNAc(b1-2)[Neu5Ac(a2-3)Gal(b1-3)GlcNAc(b1-4)]Man(a1-6)[Neu5Ac(a2-3)Gal(b1-3)GlcNAc(b1-2)Man(a1-3)]Man(b1-4)GlcNAc(b1-4)GlcNAc
# In short: as §1
# [36] = target: Neu5Ac(a2-3)Gal(b1-3)GlcNAc6S
# In short: as §1
# [37] = target: Neu5Ac(a2-3)Gal(b1-3)[Fuc(a1-4)]GlcNAc
# In short: as §1
# [38] = target: Neu5Ac(a2-3)Gal(b1-3)[Fuc(a1-4)]GlcNAc(b1-3)Gal(b1-4)[Fuc(a1-3)]GlcNAc
# In short: as §1
# [39] = target: Neu5Ac(a2-3)Gal(b1-4)GlcNAc(b1-3)Gal(b1-4)GlcNAc(b1-3)Gal(b1-4)GlcNAc(b1-2)Man(a1-3)[Neu5Ac(a2-3)Gal(b1-4)GlcNAc(b1-3)Gal(b1-4)GlcNAc(b1-3)Gal(b1-4)GlcNAc(b1-2)Man(a1-6)]GalNAc
# In short: as §1
# [40] = target: Neu5Ac(a2-3)Gal(b1-4)GlcNAc(b1-6)[Neu5Ac(a2-3)Gal(b1-3)]GalNAc
# In short: as §1
# [41] = target: Neu5Ac(a2-6)Gal(b1-4)GlcNAc(b1-2)Man
# In short: as §1
# [42] = target: Neu5Ac(a2-6)Gal(b1-4)GlcNAc(b1-2)Man(a1-3)[Neu5Ac(a2-6)Gal(b1-4)GlcNAc(b1-2)Man(a1-6)]Man(b1-4)GlcNAc(b1-4)[Fuc(a1-6)]GlcNAc
# In short: as §1
# [43] = target: Neu5Ac(a2-6)GlcNAc(b1-4)GlcNAc
# In short: as §1
# [44] = target: Neu5Ac(a2-8)Neu5Ac(a2-8)Neu5Ac
# In short: as §1
# [45] = target: Neu5Ac9Ac(a2-3)Gal(b1-3)GlcNAc
# In short: as §1
binder,measurement,setting,value
rCnSL-proB (Clitocybe nebularis) (protein) PTFSPIFALLAFLPFGTLASLLPQTQLVFRINPNLPGPNDVFVGYRGTNNVVGAIYERDGIKDTPMNNGADAELGPGSYITDDLFTAQIFASGSAGNNPGTTATVCKIYADGVQWRGAPKGYLPVLYFGNGQAAEQTRQTYLQGLDIPGTAIRFANLAKTPNQGPTAPRQMVVPSGGLQTLLKASCFPANHAALPQVLSYFNVRAALPPGWNIRTGPEFPNWTN,glycan array binding signal (z-score),[1],-0.282
same,glycan array binding signal (z-score),[2],3.69
same,glycan array binding signal (z-score),[3],0.251
same,glycan array binding signal (z-score),[4],0.259
same,glycan array binding signal (z-score),[5],-0.77
same,glycan array binding signal (z-score),[6],3.9
same,glycan array binding signal (z-score),[7],-0.08
same,glycan array binding signal (z-score),[8],-0.654
same,glycan array binding signal (z-score),[9],-0.565
same,glycan array binding signal (z-score),[10],-0.826
same,glycan array binding signal (z-score),[11],-0.093
same,glycan array binding signal (z-score),[12],-0.42
same,glycan array binding signal (z-score),[13],3.58
same,glycan array binding signal (z-score),[14],-0.511
same,glycan array binding signal (z-score),[15],0.089
same,glycan array binding signal (z-score),Gal(b1-4)Glc6S,-0.06
same,glycan array binding signal (z-score),[16],3.51
same,glycan array binding signal (z-score),[17],4.49
same,glycan array binding signal (z-score),[18],6.35
same,glycan array binding signal (z-score),[19],4.18
same,glycan array binding signal (z-score),[20],1.76
same,glycan array binding signal (z-score),[21],2.28
same,glycan array binding signal (z-score),[22],0.375
same,glycan array binding signal (z-score),[23],4.08
same,glycan array binding signal (z-score),[24],-0.283
same,glycan array binding signal (z-score),[25],0.549
same,glycan array binding signal (z-score),[26],3.38
same,glycan array binding signal (z-score),[27],-0.308
same,glycan array binding signal (z-score),[28],-0.133
same,glycan array binding signal (z-score),[29],0.742
same,glycan array binding signal (z-score),GlcNAc(b1-3)GalNAc,-0.757
same,glycan array binding signal (z-score),[30],-0.62
same,glycan array binding signal (z-score),[31],-0.668
same,glycan array binding signal (z-score),Kdn(a2-3)Gal(b1-4)Glc,-1.27
same,glycan array binding signal (z-score),MurNAc(b1-4)GlcNAc,-0.477
same,glycan array binding signal (z-score),[32],-0.437
same,glycan array binding signal (z-score),[33],-0.343
same,glycan array binding signal (z-score),[34],3.69
same,glycan array binding signal (z-score),[35],0.146
same,glycan array binding signal (z-score),[36],0.395
same,glycan array binding signal (z-score),[37],-0.555
same,glycan array binding signal (z-score),[38],0.025
same,glycan array binding signal (z-score),[39],4.43
same,glycan array binding signal (z-score),[40],-0.239
same,glycan array binding signal (z-score),[41],0.328
same,glycan array binding signal (z-score),[42],0.037
same,glycan array binding signal (z-score),[43],-0.255
same,glycan array binding signal (z-score),[44],-0.203
same,glycan array binding signal (z-score),[45],-0.873
